Measured values as given in PubChem BioAssay (NCATS).
Inconclusive results are not listed. Active and inactive are the calls of the source. Unless noted, calls come from the whole dose curve; as a rule, active = well fitted curve in the direction sought with a large enough effect; inconclusive = small, poorly fitted or top-dose-only effect, or another doubt; inactive = no such curve, though single readings can be large; an effect the other way counts as inactive or inconclusive.

Experiments:
[1] = MultiTox-Fluor Cytotoxicity Assay - LYMP1-001 - Live Cells (AID 947)
[2] = Cell Viability - LYMP1-002 - Assay at 16 hr (AID 948)
In short: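 LYMP1-002 human lymphoblastoid cells, 2500/well, were treated with compounds for 16 hr at 37 C in complete medium. Viability was read as intracellular ATP by CellTiter-Glo luminescence, and AC50 was derived from a Hill fit to concentration-response data.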

[3] = MultiTox-Fluor Cytotoxicity Assay - LYMP1-002 - Live Cells (AID 955)
In short: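 In this qHTS viability format, lymphoblastoid cells (LYMP1-002, human) received compound for 16 hr at 37 C. Fluorogenic GF-AFC cleavage by viable cells was detected at 405/510 nm after 1 h at room temperature.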

[4] = MultiTox-Fluor Cytotoxicity Assay - LYMP1-002 - Dead Cells (AID 960); note: nearly all actives have a fitted effect of over 60% in size
In short: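 Concentration-dependent increases in membrane-leaked protease activity are quantified in LYMP1-002 cells after 16 hr treatment; values are normalized against DMSO and tetraoctylammonium bromide (15 uM) controls and AC50 derived by Hill modeling.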

[5] = MultiTox-Fluor Cytotoxicity Assay - LYMP1-003 - Dead Cells (AID 961); note: nearly all actives have a fitted effect of over 70% in size
In short: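 LYMP1-003 human lymphoblastoid cells (2500/well) exposed to compound 16 h at 37 C in complete medium; dead-cell protease read with bis-AAF-R110 fluorescence (Ex/Em 485/520) after 60 min at room temperature. Normalized to DMSO and 15 uM tetraoctylammonium bromide; AC50 from Hill fit.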

[6] = MultiTox-Fluor Cytotoxicity Assay - LYMP1-003 - Live Cells (AID 962);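 note: cytotoxic hits lower the live-cell protease signal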
In short: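 Human lymphoblastoid line LYMP1-003 in complete culture medium, treated 16 hr with titrated compounds. Viable cells quantified via cell-permeant GF-AFC substrate fluorescence; AC50 derived by Hill fitting.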

[7] = Cell Viability - LYMP1-003 - Assay at 24 hr (AID 963)
In short: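 The lymphoblastoid line was treated with titrated compounds for 24 hours, and viable cell number estimated from luciferase-based ATP luminescence.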

[8] = Cell Viability - LYMP1-003 - Assay at 40 hr (AID 964); note: series mostly up to about 92 µM; nearly all actives have a fitted effect of over 60% in size
In short: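 Acute toxicity is scored as a concentration-dependent loss of intracellular ATP in LYMP1-003 cells (2500/well, complete medium) after 40 hr at 37 C, measured by CellTiter-Glo luminescence; AC50 values derive from standard Hill modelling.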

[9] = Cell Viability - LYMP2-003 (AID 965);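 note: cells exposed to compounds for 24 h before reading; nearly all actives have a fitted effect of over 50% in size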
In short: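 Human lymphoblastoid LYMP2-003 cells, 2500/well, exposed to compounds for 24 h at 37 C in complete medium. Viability read as intracellular ATP by CellTiter-Glo luminescence; AC50 from Hill-equation fits of qHTS concentration-response data.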

[10] = target: Pyruvate kinase PKM (Homo sapiens) (UniProt P14618); assay: qHTS Assay for Activators of Human Muscle Pyruvate Kinase (AID 954; active = well fitted curve in the direction sought with a large enough effect, not every such curve was filed as active)
Pyruvate kinase PKM (Homo sapiens), sequence (P14618 whole entry, looked up): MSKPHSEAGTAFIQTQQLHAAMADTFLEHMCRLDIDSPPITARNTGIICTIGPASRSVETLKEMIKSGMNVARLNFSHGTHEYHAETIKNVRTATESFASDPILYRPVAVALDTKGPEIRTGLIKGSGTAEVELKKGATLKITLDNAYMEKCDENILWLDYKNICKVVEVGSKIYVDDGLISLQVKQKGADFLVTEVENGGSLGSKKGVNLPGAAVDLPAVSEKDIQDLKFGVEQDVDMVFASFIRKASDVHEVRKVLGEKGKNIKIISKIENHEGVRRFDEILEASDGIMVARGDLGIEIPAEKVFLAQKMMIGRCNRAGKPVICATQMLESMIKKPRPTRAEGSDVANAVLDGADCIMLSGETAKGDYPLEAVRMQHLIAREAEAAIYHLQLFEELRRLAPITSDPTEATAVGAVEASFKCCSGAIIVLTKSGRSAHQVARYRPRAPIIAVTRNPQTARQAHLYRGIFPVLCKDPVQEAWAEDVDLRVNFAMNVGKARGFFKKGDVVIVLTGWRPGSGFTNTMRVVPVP
In short: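 Compound pinned into substrate mix (0.5 mM PEP, 0.1 mM ADP), then 0.1 nM PKM2 added; 1 h, RT. Stop/detection luciferase reagent added, luminescence read. Normalized to no-inhibition and no-enzyme or reference-inhibitor controls.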

Measured: outcome

C=Cc1ccccc1
inactive: [1] | [2] | [3] | [4] | [5] | [6] | [7] | [8] | [9]

COC(C)=O
inactive: [1] | [2] | [3] | [4] | [5] | [6] | [7] | [8] | [9]

O=C(O)CC(O)(CC(=O)O)C(=O)O
inactive: [1] | [2] | [3] | [4] | [5] | [6] | [7] | [8] | [9]

CN(C)Cc1ccccc1
inactive: [1] | [2] | [3] | [4] | [5] | [6] | [7] | [8] | [9]

CN[C@H]1CC[C@@H](c2ccc(Cl)c(Cl)c2)c2ccccc21
inactive: [10]

NCCCC(=O)O
inactive: [10]

Cc1ccc(OC[C@H](O)[C@H](C)NC(C)C)c2c1CCC2
inactive: [10]

CCCCCCCCCC(=O)O
inactive: [1] | [2] | [3] | [4] | [5] | [6] | [7] | [8] | [9]
